In the library only some 21% were active in any assay of this set; here they are far more common.
Cycloheximide cs: counter-screen for Shiga toxin inhibitors: cycloheximide protein synthesis inhibition; cell reporter, cycloheximide protein synthesis inhibition counterscreen; max response, %; 12% of 300,000 active; AID 2314; in the data active = max response mostly above about 13%, no sharp cut-off; inactive = mostly below about 14%; note: read at 38.3 µM for the half of the compounds with a filed dose; 0% is about no effect
HCMV antiviral: blocks human cytomegalovirus replication. AID 1259415. 4.5% of 410,000 active. HFF cells, HCMV-luciferase reporter, 72 h; hits give low values. activity change, negative = inhibition, % at 57.5 µM; in the data active = activity change below about -60%; inconclusive = no clear call, values can overlap the other calls; inactive = above about -39%; note: % is set by controls: 0 for no effect and ±100 for the full control effect
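Screen run at 2 compound doses on HFFs infected with reporter HCMV, MOI 1 PFU/cell. Luciferase activity from cell lysates at 72 h post infection gave inhibition relative to buffer-only and Salinomycin wells.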
Pf growth 48h: inhibits P. falciparum growth in the first generation, 48 h; P. falciparum luciferase growth in erythrocytes, 48 h; 5.9% of 310,000 active; Potency, µM (series often up to 28.7 µM), inactives show at the top dose activity change, negative = inhibition, usual class: inhibitors; note: potency is the fitted concentration of half-maximal effect; % is set by controls: 0 for no effect and ±100 for the full control effect
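Read-out is firefly luciferase luminescence from an integrated reporter in P. falciparum, so falling signal marks reduced parasite growth. Infected erythrocytes were at 2% hematocrit and 0.1% parasitemia (final) in Albumax-supplemented RPMI 1640.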
Pf growth 96h: P. falciparum growth inhibition at 96 hours. P. falciparum luciferase reporter growth, 96 h. 6.9% of 320,000 active. Potency, µM (doses to about 28.7 µM), inactives show at the top dose activity change, negative = inhibition, most hits filed as inhibitors; note: potency is the fitted concentration of half-maximal effect; % is set by controls: 0 for no effect and ±100 for the full control effect
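Delayed-death screen, second-generation endpoint: infected erythrocytes, 2% hematocrit, 0.05% parasitemia final; 96 hours at 37 C, 5% CO2; luciferase detection reagent; luminescence decrease equals reduced growth.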
Shiga inhibitor: inhibitors of Shiga toxin in Vero cells | Vero cells, Shiga toxin protein synthesis inhibition reporter | inhibition, % at 38.7 µM | 9.2% of 290,000 active; in the data active = inhibition mostly above about 28%, no sharp cut-off; inactive = mostly below about 43%; note: 0% is about no effect
HCV inh: inhibitors of hepatitis C virus infection. Huh7.5.1 HCVcc-Cre infection, luciferase reporter, 44 h. Potency, µM (highest dose often 41.8 µM), inactives show top-dose activity change, negative = inhibition, hits mostly inhibitors. 3.4% of 340,000 active. AID 651820; note: potency is the fitted concentration of half-maximal effect; % is set by controls: 0 for no effect and ±100 for the full control effect
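Compounds are dispensed onto cells plated 4 h earlier at 1,000 per well, with HCVcc-Cre virus (about 0.5 moi) added next. Following 44 h of culture, luminescent signal is measured for 15 sec after 15 min with substrate at room temperature.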
Active calls of the source: *; i = inactive; ? = inconclusive; nt = no result shown; ! = repeats disagree; [ ] = another dose, or the depositor's remark. Unless noted, calls come from the whole dose curve; as a rule, active = well fitted inhibition curve with a large enough effect; inconclusive = small, poorly fitted or top-dose-only effect, or another doubt; inactive = no such curve, though single readings can be large or run the other way.

SMILES | Cycloheximide cs | HCMV antiviral | Pf growth 48h | Pf growth 96h | Shiga inhibitor | HCV inh
Cc1cccc(Oc2coc3cc(OCC(=O)NC4CCCCC4)ccc3c2=O)c1 | nt | -12 | nt | nt | nt | nt
CC(=O)c1c(C)n(CC(=O)NCc2ccco2)c2ccccc12 | -3 | -34 | ? | 16% | -2 | 5%
CCCCCCn1c(=O)n2n(c1=O)[C@@H]1CN(S(=O)(=O)c3ccc(C)cc3)C[C@]1(O)[C@@H](OC(=O)NCc1ccco1)C2 | nt | 5 | nt | nt | nt | nt
S=C(N/N=C/c1ccccc1Cl)Nc1ccccc1 | 54* | 6 | ? | ? | 122* | -5%
Cc1ccc(C(=O)NCCc2csc(-c3cccnc3)n2)cc1 | 20* | 24 | ? | ? | 67* | -8%
CCn1c(=O)cc(OCC(=O)O)c2ccccc21 | -5 | 3 | 5% | 0% | -15 | 14%
Cc1ccccc1C(=O)Nc1ccc(S(=O)(=O)N2CCCC2)cc1 | 8 | -5 | 18% | 3% | 4 | ?
O=C(c1ccco1)N1CCN(Cc2cn[nH]c2-c2cccc3ccccc23)CC1 | 5 | 8 | ? | -15% | 17 | -13%
COc1cccc(NC(=O)[C@@H](NC(=O)N2CCn3c2nc2ccccc23)C(C)C)c1 | 0 | -21 | ? | ? | 21 | -28%
Cc1ccc(CNC(=O)c2ccc(N(C)C)cc2)cc1 | 23* | 39 | 43% | 21% | 61* | -1%
CCOCCCNC(=O)c1ccc(NC(=O)N2CCCCc3ccccc32)cc1 | nt | -4 | nt | nt | nt | nt
Cc1[nH]c2ccccc2c1-c1nc2ccccc2[nH]c1=O | 9 | 26 | 19% | 19% | 64* | 6%
O=C1c2ccccc2-c2onc3c(Oc4ccccc4)cc(O)c1c23 | 22* | nt | 96% | nt | 27 | 6%
COC(=O)C/C=C/[C@@H](C)[C@@H](/C=N/OC[C@@H](C)[C@H](OCc1ccccc1)C(C)C)NS(=O)(=O)c1ccc(C)cc1 | -2 | nt | 13µM* | 9.3µM* | 34 | -15%[8.37 µM]
Cc1c(C)c2c(c(C)c1OC(=O)CCC(=O)O)CC[C@@](C)(CCC[C@H](C)CCC[C@H](C)CCCC(C)C)O2 | nt | nt | ? | 12µM* | nt | nt
O=c1c2cnn(-c3ccc(Cl)cc3)c2ncn1Cc1cccc(C(F)(F)F)c1 | nt | 4 | nt | nt | nt | nt
OC(CNc1nc(C(F)(F)F)nc2ccccc12)c1ccccc1 (stereo not drawn) | -2 | -66* | ? | ? | 18 | ?
CN1CC(=O)N2Cc3[nH]c4ccccc4c3C[C@H]2C1=O | -4 | ? | 11% | -1% | 24 | 36%
Cc1nonc1C1CCCN1C(=O)c1cc(COc2ccc(F)cc2F)on1 (stereo not drawn) | 41* | 131 | 49% | ? | 103* | -15%
O=S(=O)(c1ccccc1)N1CCC(O)(CSc2ccccc2)CC1 | -1 | -33 | 5% | 0% | 25 | ?
C/C(=N\O)c1ccc2c(c1)OCCO2 | 11 | 0 | 38% | 250% | 30 | 6%
Nc1c(C(=O)NCc2ccco2)nnn1-c1ccccc1 | 42* | 54 | 240% | 13% | 71* | 23%
CC(=O)c1cc2c(ccc3ccccc32)oc1=O | 2 | -10 | 10% | 2.3µM* | -3 | 22%
COc1cc(Nc2nccc3[nH]c(-c4cccc(C(F)(F)F)c4)nc23)cc(OC)c1OC | nt | 7 | nt | nt | nt | nt
OC(c1cccs1)(c1cccs1)C1C[N+]2(CF)CCC1CC2 (stereo not drawn) | -2 | 19 | 10µM* | 2.3µM* | 11 | 25%
CC(C)(C)OC(=O)N[C@H](C(=O)OC(C)(C)C)c1ccc2c(c1)OCO2 | nt | 12 | 12µM* | ? | nt | 20%
CCN(C(=O)c1ccc(C(C)(C)C)cc1)c1nnc(Cn2nnc3ccccc32)s1 | -2 | -65* | 10µM* | 120% | -16 | 1µM*
Cc1c(NC(=O)C(C)OC(=O)COc2ccccc2)c(=O)n(-c2ccccc2)n1C (stereo not drawn) | 6 | -19 | 50% | -9% | -2 | 19%
O=C(OCC(=O)c1c[nH]c2ccccc12)c1cccc([N+](=O)[O-])c1 | nt | -6 | 8.3µM* | 13µM* | nt | 0%
CC(NC(=O)CC12CC3CC(CC(C3)C1)C2)C(=O)O (stereo not drawn) | -4 | 7 | 7% | 9.3µM* | -1 | 6%

Bioassay records deposited in PubChem BioAssay by National Center for Advancing Translational Sciences (NCATS).
